The whole screen tested about 5,500 compounds, of which about 2,000 (36%) were called active. About 18% were inconclusive and are not listed. Rule as the data show it: active = normalized growth mostly below about 0.91 (no sharp cut-off); inconclusive = no clear call, values can overlap the other calls; inactive = mostly above about 0.92. The list shows a part of the results.
Experiment: chemical genetic growth profiling, strain panel (AID 1159580);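 also: tested at 20 µM; growth read once vehicle control cultures reached saturation at 30 °C; 1 = growth at the plate median or of vehicle wells; lower values mean less growth of the strain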
Details: growth OD

Measured: normalized growth

CCCCSP(=O)(SCCCC)SCCCC
inactive: S. cerevisiae deletion strains, locus YAL013W, strain DEP1, active compounds read low 1.01 | S. cerevisiae deletion strains, locus YBR021W, strain FUR4, active compounds read low 1 | S. cerevisiae deletion strains, locus YBR229C, strain ROT2, active compounds read low 1.01 | S. cerevisiae deletion strains, locus YCL029C, strain bik1, active compounds read low 1.01 | S. cerevisiae deletion strains, locus YDL035C, strain GPR1, active compounds read low 1.01 | S. cerevisiae deletion strains, locus YDL074C, strain BRE1, active compounds read low 1.04 | S. cerevisiae deletion strains, locus YDL101C, strain DUN1, active compounds read low 1.02 | S. cerevisiae deletion strains, locus YDL134C, strain PPH21, active compounds read low 1.01 | S. cerevisiae deletion strains, locus YDL185W, strain tfp1, active compounds read low 1.01 | S. cerevisiae deletion strains, locus YDL192W, strain arf1, active compounds read low 1.01 | S. cerevisiae deletion strains, locus YDR101C, strain arx1, active compounds read low 1.01 | S. cerevisiae deletion strains, locus YDR150W, strain NUM1, active compounds read low 1.01 | S. cerevisiae deletion strains, locus YDR162C, strain NBP2, active compounds read low 1.02 | S. cerevisiae deletion strains, locus YDR318W, strain mcm21, active compounds read low 1.01 | S. cerevisiae deletion strains, locus YDR388W, active compounds read low 1.01 | S. cerevisiae deletion strains, locus YDR502C, strain sam2, active compounds read low 1.01 | S. cerevisiae deletion strains, locus YEL061C, strain CIN8, active compounds read low 1.01 | S. cerevisiae deletion strains, locus YER110C, active compounds read low 1.01 | S. cerevisiae deletion strains, locus YER155C, strain BEM2, active compounds read low 1.01 | S. cerevisiae deletion strains, locus YER167W, strain BCK2, active compounds read low 1.02 | S. cerevisiae deletion strains, locus YGL078C, strain dbp3, active compounds read low 1.01 | S. cerevisiae deletion strains, locus YGL086W, strain mad1, active compounds read low 1 | S. cerevisiae deletion strains, locus YGL248W, strain PDE1, active compounds read low 1.02 | S. cerevisiae deletion strains, locus YGR078C, strain PAC10, active compounds read low 1.02 | S. cerevisiae deletion strains, locus YGR135W, strain pre9, active compounds read low 1 | S. cerevisiae deletion strains, locus YGR229C, strain SMI1, active compounds read low 1.04 | S. cerevisiae deletion strains, locus YGR252W, strain gcn5, active compounds read low 0.984 | S. cerevisiae deletion strains, locus YHR030C, strain SLT2, active compounds read low 1.02 | S. cerevisiae deletion strains, locus YHR079C, strain IRE1 (second series), active compounds read low 1.01 | S. cerevisiae deletion strains, locus YHR094C, strain hxt1, active compounds read low 1 | S. cerevisiae deletion strains, locus YHR129C, strain ARP1, active compounds read low 1.02 | S. cerevisiae deletion strains, locus YHR200W, strain rpn10, active compounds read low 1 | S. cerevisiae deletion strains, locus YIL066C, strain RNR3, active compounds read low 1.02 | S. cerevisiae deletion strains, locus YIL073C, strain SPO22, active compounds read low 1.06 | S. cerevisiae deletion strains, locus YIL125W, strain kgd1, active compounds read low 1.01 | S. cerevisiae deletion strains, locus YIR030C, strain dcg1, active compounds read low 0.996 | S. cerevisiae deletion strains, locus YJL095W, strain BCK1, active compounds read low 1.05 | S. cerevisiae deletion strains, locus YJL134W, strain LCB3, active compounds read low 1.02 | S. cerevisiae deletion strains, locus YJL168C, strain set2, active compounds read low 1.01 | S. cerevisiae deletion strains, locus YJL187C, strain SWE1 (second series), active compounds read low 1.01 | S. cerevisiae deletion strains, locus YJR043C, strain POL32, active compounds read low 1.01 | S. cerevisiae deletion strains, locus YJR075W, strain HOC1, active compounds read low 1.02 | S. cerevisiae deletion strains, locus YKL009W, strain mrt4, active compounds read low 0.961 | S. cerevisiae deletion strains, locus YKL068W, active compounds read low 1.01 | S. cerevisiae deletion strains, locus YKL085W, strain MDH1 (second series), active compounds read low 1.01 | S. cerevisiae deletion strains, locus YKL085W, strain MDH1, active compounds read low 1.01 | S. cerevisiae deletion strains, locus YKL190W, strain CNB1, active compounds read low 1.02 | S. cerevisiae deletion strains, locus YKR001C, strain vps1, active compounds read low 1.01 | S. cerevisiae deletion strains, locus YLR039C, strain RIC1, active compounds read low 1.05 | S. cerevisiae deletion strains, locus YLR058C, strain SHM2, active compounds read low 1.01 | S. cerevisiae deletion strains, locus YLR102C, strain apc9, active compounds read low 0.995 | S. cerevisiae deletion strains, locus YLR262C, strain YPT6, active compounds read low 1.04 | S. cerevisiae deletion strains, locus YLR268W, strain sec22, active compounds read low 1.01 | S. cerevisiae deletion strains, locus YLR330W, strain CHS5, active compounds read low 1.01 | S. cerevisiae deletion strains, locus YLR342W, strain FKS1 (second series), active compounds read low 1.04 | S. cerevisiae deletion strains, locus YLR371W, strain rom2, active compounds read low 0.999 | S. cerevisiae deletion strains, locus YLR418C, strain cdc73, active compounds read low 1.02 | S. cerevisiae deletion strains, locus YML016C, strain PPZ1, active compounds read low 1.02 | S. cerevisiae deletion strains, locus YML032C, strain rad52, active compounds read low 1.01 | S. cerevisiae deletion strains, locus YML124C, strain tub3, active compounds read low 1.01 | S. cerevisiae deletion strains, locus YMR078C, strain ctf18, active compounds read low 1.01 | S. cerevisiae deletion strains, locus YMR223W, strain ubp8, active compounds read low 1 | S. cerevisiae deletion strains, locus YMR263W, strain SAP30, active compounds read low 1.02 | S. cerevisiae deletion strains, locus YMR307W, strain GAS1, active compounds read low 1.2 | S. cerevisiae deletion strains, locus YNL067W, strain RPL9B, active compounds read low 1.01 | S. cerevisiae deletion strains, locus YNL128W, strain TEP1, active compounds read low 1.01 | S. cerevisiae deletion strains, locus YNL153C, strain GIM3, active compounds read low 1.01 | S. cerevisiae deletion strains, locus YNL233W, strain BNI4, active compounds read low 1.01 | S. cerevisiae deletion strains, locus YNL250W, strain rad50, active compounds read low 1.01 | S. cerevisiae deletion strains, locus YNL271C, strain bni1, active compounds read low 0.998 | S. cerevisiae deletion strains, locus YNL298W, strain CLA4, active compounds read low 1.02 | S. cerevisiae deletion strains, locus YNL307C, strain MCK1, active compounds read low 0.992 | S. cerevisiae deletion strains, locus YNL322C, strain KRE1, active compounds read low 1.01 | S. cerevisiae deletion strains, locus YNR052C, strain pop2, active compounds read low 1.01 | S. cerevisiae deletion strains, locus YOL006C, strain TOP1, active compounds read low 1.07 | S. cerevisiae deletion strains, locus YOL012C, strain htz1 0.841 | S. cerevisiae deletion strains, locus YOL147C, strain pex11, active compounds read low 1.01 | S. cerevisiae deletion strains, locus YOR061W, strain CKA2, active compounds read low 1.01 | S. cerevisiae deletion strains, locus YOR069W, strain VPS5, active compounds read low 1.02 | S. cerevisiae deletion strains, locus YOR136W, strain idh2, active compounds read low 1 | S. cerevisiae deletion strains, locus YOR144C, strain elg1, active compounds read low 1.02 | S. cerevisiae deletion strains, locus YOR184W, strain ser1, active compounds read low 0.987 | S. cerevisiae deletion strains, locus YOR316C, strain cot1, active compounds read low 1.01 | S. cerevisiae deletion strains, locus YPL055C, strain LGE1, active compounds read low 1.03 | S. cerevisiae deletion strains, locus YPL241C, strain CIN2, active compounds read low 1.02 | S. cerevisiae deletion strains, locus YPR119W, strain clb2, active compounds read low 1.01 | S. cerevisiae deletion strains, locus YPR141C, strain kar3, active compounds read low 1.02 | S. cerevisiae deletion strains, locus YPR163C, strain tif3, active compounds read low 1.01 | S. cerevisiae deletion strains, locus YPR167C, strain met16, active compounds read low 1 | S. cerevisiae deletion strains, strain wtn01, active compounds read low 0.996 | S. cerevisiae strains, strain wild type, active compounds read low 1.02
